Screen size: about 360,000 compounds; about 25,000 (6.9%) were called active. Another 9% or so got no clear call; they are omitted. This excerpt belongs to a sample that is enriched for actives. Unmarked numbers belong to inactive results. Calls come from the whole dose curve; as a rule, active = well fitted inhibition curve with a large enough effect; inconclusive = small, poorly fitted or top-dose-only effect; inactive = flat fitted curve, though single readings scatter.
molecular target: Luciferin 4-monooxygenase (Photinus pyralis) (UniProt P08659); experiment: qHTS profiling assay for firefly luciferase inhibitor/activator using purifed enzyme and Km concentrations of substrates (counterscreen for miR-21 project); conditions: purified FLuc, luminescence inhibition; series mostly up to 57.5 µM; activity change, negative = inhibition: at the top concentration; note: nearly all actives have a fitted effect of over 55% in size;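 for activity change, negative = inhibition: plate controls were vehicle for no effect and reference inhibitor for full effect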
Excerpt: MLPCN Grant: 1 R21 NS059478-01 (miR-21 grant) Assay Provider: NCGC NCGC Assay Overview: Firefly (Photinus pyralis) luciferase is one of the most commonly used transcriptional reporters for a number of reasons. It is considered one of the more dynamically responsive reporters -that is, responsive to changes in reporter transcription - as it requires no post-translational modifications and is enzymatically active directly after protein synthesis (Wood, 1998). Additionally, the half-life of the luciferase protein is short relative to other reporter-gene products (Wood, 1995). Whereas reporters with long half-lives potentially allow for increased signal due to accumulation of reporter-gene product, once accumulated in the cell, dynamic changes in reporter-gene expression may be difficult to detect(Fan and Wood, 2007; Almond et al., 2004). It has been shown that wild-type P. pyralis luciferase has a half-life of approximately […] hours in mammalian cells (Thompson et al., 1991). Firefly luciferase reporter-gene assays are also generally considered one of the most sensitive assay types (Wood, 1995; Wood, 1998). Although light produced in a bioluminescence reaction is of lower intensity than that produced during fluorescence emission, this is offset by little to no background light inherent to luminescent assays. Thus the luciferase reporter can be expressed at much lower levels than fluorescent proteins while still providing robust signal. # However, it was initially observed, in 1991, by Thompson et al., that compounds that resemble the substrates of firefly luciferase (FLuc) can act as competitive inhibitors of the enzyme, and that these compounds, upon interaction with luciferase in the cell, can actually stabilize the protein and increase its half-life. Accumulated intracellular FLuc protein can be measured as an increase in luminescence signal, upon addition of detection reagents (which contain high concentrations of FLuc substrates) commonly used in high-throughput screening. In cell-based reporter gene assays that use FLuc as the reporter gene to quantitate the potential influence of a given compound against the target biology, this apparent increase in luminescence can mistakenly be interpreted as identification of a compound that is active against the target of interest. This is the case for the miR-21 FLuc reporter gene assay used to identify inhibitors of the miR-21 pathway (PubChem AID 2289) - compounds of interest will inhibit miR-21 biogenesis/expression or activity, and are identified by causing an increase in luminescence, due to increased FLuc translation. However, FLuc inhibitory compounds that stabilize the FLuc protein will give an identical read-out, making it difficult to distinguish compounds that are active against the target from those active against FLuc. Previous profiling work to determine the prevalence of compounds that affect FLuc enzymatic activity (PubChem AID 411) identified that ~3% of the MLSMR library (then at ~72K) inhibited FLuc. […] Since the MLSMR had grown to ~350K compounds, and since it was expected that a significant percentage of compounds found active in the miR-21 FLuc assay would be FLuc inhibitors, the library was screened for activity against FLuc using a biochemical assay of purified FLuc and KM concentrations of FLuc substrates (D-luciferin and ATP).
NCGC Assay Protocol Summary: Reagents: 50mM Tris acetate, pH 7.5; 10mM Mg acetate; 10uM D-luciferin (Sigma #L9504); 10uM ATP; 0.01% Tween-20; 0.05% BSA; 10nM P. pyralis luciferase (Sigma #L9506) Control compounds used were two known firefly luciferase inhibitors (compounds (2) and (5) in Auld et al., 2010), and DMSO. […]

Sequence of Luciferin 4-monooxygenase (Photinus pyralis) (P08659 whole entry, looked up): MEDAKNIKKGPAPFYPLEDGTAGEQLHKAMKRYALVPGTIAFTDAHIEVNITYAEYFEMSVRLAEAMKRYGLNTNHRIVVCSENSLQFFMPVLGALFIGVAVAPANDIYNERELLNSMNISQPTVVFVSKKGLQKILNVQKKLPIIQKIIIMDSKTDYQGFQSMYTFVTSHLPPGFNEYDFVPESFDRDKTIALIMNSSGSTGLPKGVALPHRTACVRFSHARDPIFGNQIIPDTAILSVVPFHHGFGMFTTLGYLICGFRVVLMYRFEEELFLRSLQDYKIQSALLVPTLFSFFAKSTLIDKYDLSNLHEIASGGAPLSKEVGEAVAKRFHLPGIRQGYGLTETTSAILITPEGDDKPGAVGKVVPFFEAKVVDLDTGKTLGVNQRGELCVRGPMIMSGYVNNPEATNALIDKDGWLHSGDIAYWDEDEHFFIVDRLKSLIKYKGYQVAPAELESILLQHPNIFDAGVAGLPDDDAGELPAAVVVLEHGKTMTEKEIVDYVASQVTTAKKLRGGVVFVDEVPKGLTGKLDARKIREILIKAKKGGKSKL

Row | Structure (SMILES) | activity change, negative = inhibition [%] | Potency
1 | Cc1c(Cl)cccc1NC(=O)Cn1cc(C(=O)c2cccs2)c2ccccc21 | 0.0254 | 
2 | Cc1cccc(C(=O)Nc2ccc(-c3nc4ccccc4s3)c(C)c2)c1 |  | 2.69 µM (active)
3 | O=[N+]([O-])c1cc(-c2nc(-c3ccccc3)no2)ccc1NCc1ccco1 | -8.68 | 
4 | Cc1nc2ccc(S(=O)(=O)N(CC(=O)Nc3ccc(F)cc3)Cc3ccccc3)cc2s1 | 2.12 | 
5 | COc1ccc(C(=O)NC2CC2)cc1OC1CCN(Cc2cnn(C)c2)CC1 | 4.8 | 
6 | O=C(CN1CCCCCC1)Nc1ccc(Br)cc1Br |  | 16.9 µM (active)
7 | Cc1cc(Cl)ccc1C(=O)C1CCCN(C(=O)c2nonc2C)C1 (stereo unspecified) | 0.226 | 
8 | Cc1ccc2c(=O)c(C(=O)c3cccc(Cl)c3)cn(CC(=O)NCc3ccccc3)c2n1 | -1.16 | 
9 | O=C(Nc1ncccc1O)c1ccc(C(=O)c2ccccc2)cc1 |  | 26.9 µM (active)
10 | CCC(=O)Nc1nc(C)c(C(=O)Nc2cccc(Cl)c2)s1 | -11.7 | 
11 | c1cnc(N2CCN(c3ccc4ccccc4n3)CC2)nc1 |  | 5.36 µM (active)
12 | COc1cccc(Cn2cc(/C=N/NC(=O)c3cc(O)cc(O)c3)c3ccccc32)c1 |  | 26.9 µM (active)
13 | CC(=O)NC(Cc1c[nH]c2ccccc12)C(=O)O (stereo unspecified) | 5.21 | 
14 | O=C(Nc1ccccc1F)C(c1ccccc1)N1Cc2ccccc2C1=O (stereo unspecified) | 4.63 | 
15 | Cn1ccc2cc(S(=O)(=O)N3CCCC(C(=O)NCc4ccccc4F)C3)ccc21 (stereo unspecified) | -5.38 | 
16 | O=C(Cn1c(=O)n(Cc2cccs2)c(=O)c2cccnc21)Nc1ccc(F)cc1 | -12.1 | 
17 | C[C@H](NC(=O)NCCc1ccccc1)C(=O)O | -5.46 | 
18 | O=C(Nc1nc2ccc([N+](=O)[O-])cc2s1)c1ccncc1 |  | 1.07 µM (active)
19 | O=C(c1cc(-c2ccccc2O)on1)N1CCCC1 |  | 6.75 µM (active)
20 | COc1ccc(C(=O)Nc2ccc(N3CCC(C)CC3)cc2)cc1Br | -1.07 | 
21 | CN(Cc1ccccc1)C(=O)COc1ccccc1 |  | 9.53 µM (active)
22 | CCC(=O)N1N=C(c2ccc(OC)cc2)CC1c1cn(-c2ccccc2)nc1-c1cccs1 (stereo unspecified) | 0.511 | 
23 | C[C@H](NC(=O)c1ccccc1Cl)C(=O)OCC(=O)N1CCN(c2ccccc2)CC1 | 1.68 | 
24 | N#Cc1ccc(C2=CC(=O)C[C@H](c3ccc(Cl)cc3)C2)cc1 | -16.3 | 
25 | CCOc1cccc(C(=O)Nc2nnc(-c3cccs3)s2)c1 |  | 1.51 µM (active)
26 | COc1ccc(-n2c(=O)c3c(c4cc(OC)ccc4n3C)n(Cc3cccc(C)c3)c2=O)cc1 | -0.917 | 

Row | Structure (SMILES) | activity change, negative = inhibition [%] | Potency
27 | CC1CCN(C(=O)c2ccc3c(=O)n4c(nc3c2)CCCCC4)CC1 | 2.48 | 
28 | Cc1ccc(C)c(Nc2nnc(-c3ccc(C)c(S(=O)(=O)N4CCCCC4)c3)c3ccccc23)c1 | -1.33 | 
29 | Cc1ccccc1-c1nc(CS(=O)(=O)CC(=O)Nc2cc(Cl)cc(Cl)c2)c(C)o1 | -16 | 
30 | O=C1C2C3C=CC(C3)C2C(=O)N1c1ccc(-c2nc3ccccc3c(=O)o2)cc1 (stereo unspecified) |  | 9.53 µM (active)
31 | Cc1cccc(C)c1NC(=O)COC(=O)c1c(C)nn(-c2ccccc2)c1C | -19 | 
32 | CC(C)C(=O)Nc1cccc(C(=O)Nc2ccc3c(c2)OCO3)c1 |  | 8.49 µM (active)
33 | Nc1nc(SCC(=O)NCCN2CCOCC2)nc2sc3c(c12)CCC3 | -15.9 | 
34 | Cc1[nH]c2ccccc2c1C(c1ccccc1)c1cccs1 (stereo unspecified) | -7.8 | 
35 | O=C(NCc1ccccc1)C(=O)NCC(c1ccco1)S(=O)(=O)c1ccc(Cl)cc1 (stereo unspecified) | -1.18 | 
36 | CCn1cc(C(=O)OCC(=O)Nc2cc(C)cc(C)c2)c(=O)c2ccc(C)nc21 | -2.09 | 
37 | COc1ccc(S(=O)(=O)n2nc(C)c(S(=O)(=O)N3CCCCCC3)c2C)cc1 | 4.77 | 
38 | CSc1c(SCc2ccccc2)cnn(Cc2ccccc2)c1=O | -18.5 | 
39 | Nc1nnc(SCC(=O)NCC(=O)Nc2ccc(F)c(F)c2F)s1 | -0.673 | 
40 | CCc1ccc(S(=O)(=O)c2nnn3c2nc(NCc2ccccc2OC)c2cc(Cl)ccc23)cc1 | -0.594 | 
41 | Cc1ccccc1Nc1nc(N)nc(COC(=O)CCC(=O)c2ccc(F)cc2)n1 | 4.1 | 
42 | Cc1ccc(NC(=O)Nc2cccnc2)cc1 |  | 10.7 µM (active)
43 | CCCn1nnnc1NC(=O)COc1ccc(Cl)cc1C | -1.34 | 
44 | CSCCC(NC(=O)c1ccco1)C(=O)NCCc1ccc(F)cc1 (stereo unspecified) | -2.58 | 
45 | O=C(Nc1ccc2oc(-c3ccc(O)c(Br)c3)nc2c1)c1cc2ccccc2o1 | 2.43 | 
46 | COc1ccc(CC(=O)N/N=C/c2cc([N+](=O)[O-])cc(Br)c2O)cc1 | 4.36 | 
47 | COc1ccc(NC(=O)C2CCN(c3ccc(Sc4ccc(C)cc4)nn3)CC2)c(OC)c1 | 4.7 | 
48 | Cc1cc(NS(=O)(=O)c2ccc3oc(=O)c4ncn(C)c4c3c2)ccc1Br | -16.5 | 
49 | Cn1c(SCC(=O)c2ccccc2)ncc(C(=O)Nc2ccc(F)cc2)c1=O |  | inactive
50 | Oc1ccccc1-c1nc2ccc(Cl)cn2c1Nc1ccc2c(c1)OCCO2 | -18.4 | 
51 | COc1ccc(OCC(=O)Nc2ccc(NC(=O)c3ccco3)c(C)c2)cc1 | -16.6 | 
